KinaseGlo FLuc – counter-screen: inhibitors of Kinase-Glo firefly luciferase; Kinase-Glo luciferase, ATP luminescence, 8 min; Potency, µM (series often up to 38.3 µM), without a hit: at the top dose activity change, negative = inhibition, actives largely listed as inhibitors; Q27757; 200,000 tested, 0.28% active; further: on the % scale 0 is the no-effect control and ±100 the full control effect; nearly all actives have a fitted effect of over 60% in size
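Substrate mix (final 50 mM imidazole pH 7.2, 50 mM KCl, 7 mM MgCl2, 10 uM ATP, 0.01% Tween 20, 0.05% BSA) plus pin-tool compound, then Kinase-Glo detection mix; 8 min ambient, luminescence read.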
NPC1 prom act – activators of NPC1 promoter; Huh7 NPC1 promoter luciferase reporter, 24 h; Potency, µM (highest dose often 9.22 µM), inactives show at the top dose activation, hits mostly activators; 320,000 tested, 2.4% active; further: % of control where 0% means no effect; nearly all actives have a fitted effect of over 60% in size
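Luminescence from an NPC1 promoter-driven luciferase reporter in stably transfected Huh7 cells was measured after 24 h compound treatment at 37 °C, followed by 10 min ambient incubation with luciferase detection reagent.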
FLuc counter – firefly luciferase modulation, counter-screen for miR-21 project. P08659. purified FLuc, Km substrates, luminescence inhibition. Potency, µM (highest dose often 57.5 µM), without a hit: at the highest dose activity change, negative = inhibition, hits mostly inhibitors. 360,000 tested, 6.9% active. AID 588342;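 further: plate controls were vehicle for no effect and reference inhibitor for full effect; nearly all actives have a fitted effect of over 55% in size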
Target sequence (P08659 whole entry, looked up): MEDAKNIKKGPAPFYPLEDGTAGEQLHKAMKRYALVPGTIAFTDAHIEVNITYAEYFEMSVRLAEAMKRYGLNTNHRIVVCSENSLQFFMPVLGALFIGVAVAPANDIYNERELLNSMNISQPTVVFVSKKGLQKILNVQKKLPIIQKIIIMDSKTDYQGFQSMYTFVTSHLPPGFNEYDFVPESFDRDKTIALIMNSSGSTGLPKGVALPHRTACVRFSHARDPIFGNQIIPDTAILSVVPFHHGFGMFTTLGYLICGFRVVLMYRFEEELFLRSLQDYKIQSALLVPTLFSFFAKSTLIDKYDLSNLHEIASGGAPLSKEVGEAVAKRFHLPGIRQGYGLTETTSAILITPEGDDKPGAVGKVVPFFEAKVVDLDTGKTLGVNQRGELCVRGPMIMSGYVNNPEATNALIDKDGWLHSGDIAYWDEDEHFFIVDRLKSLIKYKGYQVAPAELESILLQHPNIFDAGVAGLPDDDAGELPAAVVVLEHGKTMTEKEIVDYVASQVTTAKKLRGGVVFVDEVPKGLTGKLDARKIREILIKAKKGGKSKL
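Biochemical qHTS of compounds, final roughly 60 µM downward over six points, against 10 nM purified firefly luciferase using Km concentrations of substrates (10 uM D-luciferin, 10 uM ATP) in Tris acetate pH 7.5 buffer; luminescence output.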
ELG1 genotox – induces genotoxicity in HEK293T cells with luciferase-tagged ELG1 | HEK293T ELG1-luciferase reporter, luminescence, 16 h | Potency, µM (doses to about 46 µM), for inactives: at the highest dose activity change, positive = activation, actives largely listed as activators | 330,000 tested, 1.3% active | AID 504466; further: % of control where 0% means no effect; nearly all actives have a fitted effect of over 60% in size
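Quantitative HTS format in 1536-well plates. HEK293T ELG1-luciferase reporter cells receive test compound and are incubated 16 hr at 37 °C, 5% CO2; ONE-Glo added, 30 min room temperature, then luminescence read.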
Rab9 prom act – Rab9 promoter activation; Huh7 Rab9 promoter-luciferase reporter, luminescence, 24 h; Potency, µM (doses to about 9.22 µM), for inactives: top-dose activation, negative = inhibition, hits mostly activators; 320,000 tested, 2.8% active; further: % of control where 0% means no effect; nearly all actives have a fitted effect of over 60% in size
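Quantitative HTS format; Huh7 Rab9-luciferase reporter cells (1500/well) receive compound 2 h post-plating, incubate 24 h at 37 °C, then get luciferase reagent for 10 min before luminescence reading.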
SMN2 splice up – enhancers of SMN2 splice variant expression. 210,000 tested, 2.8% active. Potency, µM (top dose mostly 46.1 µM), for inactives: at the highest dose activity change, positive = activation, usual class: activators. HEK293 SMN2-luciferase splicing reporter, luminescence, 30-36 h; further: % of control where 0% means no effect; nearly all actives have a fitted effect of over 55% in size
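HEK293 cells carry an SMN2 minigene-luciferase reporter in which exon 7 inclusion puts luciferase in frame. Cells were seeded at 2000 cells/well, attached for 10-12 hours, then exposed to compounds for 30-36 hours at 37C before ONE-Glo luminescence.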
* marks the source's active call; other numbers are inactive results; ? = inconclusive; . = no result shown; [ ] = another dose, or the depositor's remark. Only some compounds are listed: those with a hit (about 7.3% of all), similar ones and a draw of the others. The call rests on the fitted dose curve; in most records, active means well fitted curve in the direction sought with a large enough effect; inconclusive means small, poorly fitted or top-dose-only effect, or another doubt; inactive means no such curve, though single readings can be large; an effect the other way counts as inactive or inconclusive. Potency means the concentration at half of the fitted maximal effect.

SMILES	KinaseGlo FLuc	NPC1 prom act	FLuc counter	ELG1 genotox	Rab9 prom act	SMN2 splice up
CCCc1cc(=O)n2c(nc3ccccc32)[nH]1	-4%	16%	17µM*	?	?	?
COC(=O)Nc1nnc(/C=C/c2ccc(OC)cc2)s1	?	?	6µM*	?	3.5µM*	8.9µM*
CCN(CC)c1ccc(NC(=O)/C=C\c2ccccc2Cl)cc1	6%	26%	2.7µM*	7.3µM*	27%	?
O=C(N/N=C\c1ccc(Cl)s1)C1COc2ccccc2O1 (centres undefined)	.	-17%	-15%	1%	2%	.
COc1ccc2c(c1)O/C(=C\c1sccc1C)C2=O	-16%	?	0.17µM*	18µM*	?	?
Cc1ccc(-n2cc(C(=O)OCc3ccc(F)c(F)c3)c3ccccc3c2=O)cc1	.	.	1%	.	.	.
CC(=O)Nc1cccc(/C(C)=N/NC(=O)c2cc(-c3ccncc3)nc3ccccc23)c1	.	-2%	?	-3%	0%	.
N/C(=N\OC(=O)c1ccc(Cl)c([N+](=O)[O-])c1)c1ccccn1	.	-1%	?	14%	1%	.
COC(=O)c1c(C)n(-c2ccc(OC)cc2)c2ccc(O)cc12	-2%	-1%	0%	-25%	-4%	4.5µM*
CC(=O)COc1ccc(-c2csnn2)cc1	.	15%	-14%	14%	26%	.
O=C(c1ccc(Cl)cc1)c1cnc(-c2ccccc2)s1	-6%	2.2µM*	?	13%	2.8µM*	3%
COc1ccc(C(=O)N2CC(=O)Nc3ccc(F)cc3C2c2ccc(F)cc2)c(OC)c1 (centres undefined)	.	.	1%	.	.	6%
Cn1c(CCN2CCN(c3ccccc3)CC2)nc2cc(NC(=O)c3ccco3)ccc21	4%	5%	-13%	-6%	4.5µM*	-14%
Cc1nnc(Oc2ccccc2)c2ccccc12	1%	-3%	?	17%	15%	-17%
Nc1c(Cl)ncnc1N/N=C/c1ccnc2ccccc12	1%	26%	?	1%	?	22%
Cc1ccc(NC(=O)c2ccc(COc3ccccc3[N+](=O)[O-])o2)nc1	.	2%	?	1%	-2%	.
Nc1c(-c2ccccc2)cnn1-c1cccc(Cl)c1	.	1.1µM*	3.4µM*	?	1.4µM*	.
Cc1cc(Cl)c(S(=O)(=O)Nc2cccc(O)c2)cc1OCC(N)=O	-4%	-2%	1%	2%	-2%	4µM*
CCCCC[C@H](O)/C=C/C=C\C=C\[C@@H](O)C/C=C\CCCC(=O)O	0%	.	.	.	.	17%
CCOC(=O)Nc1nnc(-c2cccc(OC)c2)s1	-1%	10%	?	?	3%	?
C[C@@H](C(=O)Nc1nc2ccc(F)cc2s1)N1C(=O)C2CC=CCC2C1=O (some centres undefined)	1%	13%	-18%	3%	2%	31%
CC(C)(C)NS(=O)(=O)c1cccc(S(=O)(=O)c2cccc(S(=O)(=O)NC(C)(C)C)c2)c1	10%	2.5µM*	5.4µM*	?	1.6µM*	14µM*
Cc1cc(C(=O)COC(=O)c2csc3c2CCCC3)c(C)n1C	-1%	15%	12µM*	12%	10%	-20%
Cc1nc2oc3ccc(F)cc3c(=O)c2cc1C(=O)NC(C)(C)C	-3%	1%	?	?	15%	?
NC(=O)COc1ccc(-c2noc(COc3ccc(Cl)cc3)n2)cc1	.	.	0%	.	.	23%
Cc1cc(N2CCN(c3cccc(C(F)(F)F)c3)CC2)n2nc(-c3ccccc3C)nc2n1	.	.	4%	.	.	5%
COc1ccc(C2=NN(C)C(=NCc3ccccc3)SC2)cc1	0%	0%	?	-1%	0%	-26%
O=C(NCc1ccccc1)c1cccc(COc2ccc(Cl)cc2)c1	-7%	1.8µM*	17µM*	?	2.8µM*	6.3µM*
O=C(O)c1cccc(N2C(=O)/C(=C/c3ccc([N+](=O)[O-])cc3)C=C2c2ccccc2)c1	-7%	0%	24µM*	-4%	7%	-15%

Screening results from PubChem.
